From PubChem BioAssay (NCI)
The panel holds about 79,000 compounds, 15% with a hit somewhere; the sample as a whole holds those more often. Calls of active or inactive are those of the source. Rule as the data show it: active = growth inhibition above about 70%; inactive = the rest.

Assays:
[1] = NCI Yeast Anticancer Drug Screen. Data for the rad52 strain (AID 147);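 also: 0% = growth of vehicle-treated control cultures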; conditions: S. cerevisiae rad52 mutant growth inhibition, hits give high values
Summary of the method: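 Read-out: growth inhibition versus vehicle-treated controls. Cells were a DNA repair-deficient yeast strain treated with compounds.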

[2] = NCI Yeast Anticancer Drug Screen. Data for the wt1 strain (AID 149);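 also: 0% = growth of vehicle-treated wt1 cultures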; conditions: S. cerevisiae wt1 strain (SPY 50644) growth inhibition, hits give high values
Summary of the method: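 wt1 strain grown with compound or vehicle; inhibition taken from the growth difference.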

[3] = NCI Yeast Anticancer Drug Screen. Data for the rad50EPP+ strain (AID 151);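 also: 0% = growth of vehicle-treated control cultures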; conditions: S. cerevisiae rad50 mutant strain, hits give high values
Summary of the method: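 Growth inhibition read against vehicle controls in rad50EPP+ yeast, a strain altered in DNA damage repair, after compound exposure.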

[4] = NCI Yeast Anticancer Drug Screen. Data for the mgt1 strain (AID 153); conditions: S. cerevisiae mgt1 mutant growth inhibition, hits give high values
Summary of the method: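 mgt1 yeast grown with test compound; read-out is growth inhibition versus vehicle-treated cultures.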

[5] = NCI Yeast Anticancer Drug Screen. Data for the rad50 strain (AID 155);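 also: 0% = growth of vehicle-only cultures of the same strain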; conditions: S. cerevisiae rad50 strain growth inhibition, hits give high values
Summary of the method: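 DNA repair mutant yeast, compound exposure, growth read-out; inhibition is taken relative to vehicle.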

[6] = NCI Yeast Anticancer Drug Screen. Data for the mec2-1 strain (AID 157); conditions: S. cerevisiae mec2-1 strain, hits give high values
Summary of the method: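 Yeast mec2-1 mutant treated with compound. Readout: growth inhibition vs vehicle controls.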

[7] = NCI Yeast Anticancer Drug Screen. Data for the rad14 strain (AID 159);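 also: 0% = growth of vehicle-treated control cultures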; conditions: S. cerevisiae rad14 strain growth inhibition, hits give high values
Summary of the method: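 DNA repair-defective yeast, compound-exposed; % growth inhibition derived by comparison with vehicle-treated controls.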

[8] = NCI Yeast Anticancer Drug Screen. Data for the sgs1 mgt1 strain (AID 161);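 also: 0% = growth of cultures given vehicle only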; conditions: S. cerevisiae sgs1 mgt1 strain, hits give high values
Summary of the method: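 Inhibition of yeast growth, normalised to vehicle-treated controls, is reported for a strain bearing genetic alterations in DNA damage repair.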

[9] = NCI Yeast Anticancer Drug Screen. Data for the CLN2oe strain (AID 163);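 also: 0% = growth of vehicle-only control cultures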; conditions: S. cerevisiae CLN2oe strain, hits give high values
Summary of the method: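 Read-out: yeast growth inhibition, expressed relative to vehicle-only controls. The strain bears an engineered cell-cycle alteration.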

[10] = NCI Yeast Anticancer Drug Screen. Data for the cln2 rad14 strain (AID 165);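 also: 0% = growth equal to vehicle treated cultures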; conditions: S. cerevisiae cln2 rad14 strain, hits give high values
Summary of the method: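 cln2 rad14 yeast strain; compound exposure; growth inhibition read vs vehicle controls.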

[11] = NCI Yeast Anticancer Drug Screen. Data for the bub3 strain (AID 167); conditions: S. cerevisiae bub3 mutant strain, hits give high values
Summary of the method: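 In this screen, a yeast mutant lacking normal mitotic checkpoint function is challenged with compound. Relative growth versus vehicle gives the inhibition value.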

[12] = NCI Yeast Anticancer Drug Screen. Data for the wt2 strain (AID 169);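 also: 0% = growth of vehicle-treated yeast cultures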; conditions: S. cerevisiae wt2 strain growth inhibition, hits give high values
Summary of the method: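 Read-out: growth inhibition versus vehicle-treated control cultures after compound exposure of the yeast strain.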

[13] = NCI Yeast Anticancer Drug Screen. Data for the mlh1 strain (AID 171);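 also: 0% = growth of vehicle-treated control cultures of the same strain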; conditions: S. cerevisiae mlh1 strain growth inhibition, hits give high values
Summary of the method: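 Read-out: growth inhibition versus vehicle controls. Strain: engineered yeast with a defined DNA repair or cell cycle defect, compound-treated.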

[14] = NCI Yeast Anticancer Drug Screen. Data for the sgs1 strain (AID 173);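 also: 0% = growth of vehicle-only control cultures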; conditions: S. cerevisiae sgs1 mutant, hits give high values
Summary of the method: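 Read-out: yeast growth inhibition relative to vehicle controls, following compound exposure of a strain with a defined DNA repair/cell cycle alteration.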

[15] = NCI Yeast Anticancer Drug Screen. Data for the mlh1 rad18 strain (AID 175); conditions: S. cerevisiae mlh1 rad18 strain growth inhibition, hits give high values
Summary of the method: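 Yeast w/ defined DNA-repair lesions; compound exposure; growth vs vehicle controls → % inhibition.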

[16] = NCI Yeast Anticancer Drug Screen. Data for the rad18 strain (AID 177); conditions: S. cerevisiae rad18 mutant growth inhibition, hits give high values
Summary of the method: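 Readout: growth inhibition vs vehicle controls. Cells: genetically altered yeast strain, DNA repair defect.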

[17] = at 5.0 µM (retest, dose inferred, filed as 0.5)
[18] = at 50.0 µM (retest, dose inferred, filed as 5.0)

Measured: growth inhibition

CCc1ccc(NS(=O)(=O)c2ccccc2)c([N+](=O)[O-])c1
inactive: [1]; at 1.2 µM 2% | [1]; at 3.7 µM 2% | [1]; at 11.0 µM 11% | [1]; at 33.0 µM 30% | [2]; at 1.2 µM 1% | [2]; at 3.7 µM 6% | [2]; at 11.0 µM 2% | [2]; at 33.0 µM 5% | [2]; at 100.0 µM 46% | [3]; at 1.2 µM 10% | [3]; at 3.7 µM 18% | [3]; at 11.0 µM 36% | [3]; at 33.0 µM 53% | [4]; at 1.2 µM 0% | [4]; at 3.7 µM 0% | [4]; at 11.0 µM 3% | [4]; at 33.0 µM 22% | [5]; at 1.2 µM 3% | [5]; at 3.7 µM 5% | [5]; [17] 2% | [5]; at 11.0 µM 5% | [5]; at 33.0 µM 22% | [5]; [18] 39% | [5]; at 50.0 µM 37.2% | [6]; at 1.2 µM 1% | [6]; at 3.7 µM 8% | [6]; [17] 6% | [6]; at 11.0 µM 14% | [6]; at 33.0 µM 27% | [6]; [18] 39% | [6]; at 50.0 µM 55% | [7]; at 1.2 µM 2% | [7]; at 3.7 µM 5% | [7]; at 11.0 µM 6% | [7]; at 33.0 µM 11% | [8]; [17] 8% | [8]; [18] 54% | [9]; at 1.2 µM -2% | [9]; at 3.7 µM -2% | [9]; at 11.0 µM 3% | [9]; at 33.0 µM 17% | [10]; [17] 0% | [10]; [18] 20% | [10]; at 50.0 µM 47.5% | [11]; at 1.2 µM -3% | [11]; at 3.7 µM 4% | [11]; [17] -3% | [11]; at 11.0 µM 7% | [11]; at 33.0 µM 28% | [11]; [18] 36% | [11]; at 50.0 µM 53.6% | [11]; at 100.0 µM 67% | [12]; at 1.2 µM -1% | [12]; at 3.7 µM 3% | [12]; at 11.0 µM 3% | [12]; at 33.0 µM 27% | [13]; at 1.2 µM 0% | [13]; at 3.7 µM 3% | [13]; at 11.0 µM 7% | [13]; at 33.0 µM 31% | [14]; at 1.2 µM 2% | [14]; at 3.7 µM 5% | [14]; at 11.0 µM 15% | [14]; at 33.0 µM 44% | [15]; [17] 1% | [15]; [18] 61% | [16]; at 1.2 µM 2% | [16]; at 3.7 µM 6% | [16]; at 11.0 µM 15% | [16]; at 33.0 µM 43%
active: [1]; at 100.0 µM 76% | [3]; at 100.0 µM 75% | [4]; at 100.0 µM 74% | [5]; at 100.0 µM 72% | [6]; at 100.0 µM 81% | [7]; at 100.0 µM 82% | [8]; at 50.0 µM 70.7% | [9]; at 100.0 µM 73% | [12]; at 100.0 µM 78% | [13]; at 100.0 µM 71% | [14]; at 100.0 µM 90% | [15]; at 50.0 µM 78% | [16]; at 100.0 µM 87%
